Unmarked numbers belong to inactive results.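 The calls were made as follows: active = growth AUC significantly below the DMSO wells by Dunnett test; inactive = the rest.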

The first experiment deals with Pseudomonas 6 (Pseudomonas sp.). Kind of experiment: relative growth (AUC of 72 h growth curve relative to DMSO control, dAUC) (ratio); higher = more growth (less inhibition), active = hit call of the paper. To be noted: 20 µM. The procedure, abridged:
(§1)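 Bacterial isolates from Icelandic stream sediments and Silwood Park soil, plus whole sediment communities, were grown to carrying capacity in Luria–Bertani medium, then diluted 1:100 into 96-well plates with each chemical at 20 µM (1% DMSO). A600 was read hourly for 72 h on a plate reader, with brief shaking before each read. Relative growth (dAUC) is the spline-integrated area under the growth curve, averaged over three biological replicates and divided by the mean of the DMSO controls.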
With `C/C(=N\C#N)N(C)Cc1ccc(Cl)nc1`, the relative growth is 0.981.
`CCCCN(CCCC)SN(C)C(=O)Oc1cccc2c1OC(C)(C)C2`: the relative growth is 1.18.
In the case of `N#Cc1c(Cl)c(Cl)c(Cl)c(C#N)c1Cl`, the relative growth is 1.1.
On to `Cc1nc(N(C)C)nc(OC(=O)N(C)C)c1C`, for which the relative growth was 1.02.
Same read-out and setting: with `CC(C)CC(C)c1sccc1NC(=O)c1cn(C)nc1C(F)(F)F` (stereo unspecified) the figure was 1.05.
Same read-out and setting: in the case of `Fc1ccc(Oc2ccnc3cc(Cl)cc(Cl)c23)cc1` it was 1.06; in that of `CC1(C)C(C=C(Cl)Cl)C1C(=O)OCc1cccc(Oc2ccccc2)c1` (stereo unspecified), 1.13.
Regarding `Oc1ccccc1-c1ccccc1`, the relative growth is 1.14.
The same measure, in the same setting: in the case of `CCC(C)c1ccccc1OC(=O)NC` (stereo unspecified) it was 1.09.
Take `CN/C(=N\[N+](=O)[O-])NCc1cnc(Cl)s1`: the relative growth is 1.09.
As to `O=C(O)c1nc(Cl)ccc1Cl`, the relative growth was 1.03.
As for `CC1(C)[C@H](/C=C(\Cl)C(F)(F)F)[C@@H]1C(=O)OC(C#N)c1cccc(Oc2ccccc2)c1` (stereo partly specified), the relative growth was 1.16.
Still for that read-out and setting: with `O=C(NC(=O)c1c(F)cccc1F)Nc1ccc(OC(F)(F)C(F)OC(F)(F)F)c(Cl)c1` (stereo unspecified) the figure was 0.98; with `O=C1C=C(N(Cc2ccc(Cl)nc2)CC(F)F)CO1`, 1.06.
For the molecule `O=C(O)COc1ccc(Cl)cc1Cl`, the relative growth was 1.07.
With `COc1ccc(C(=CC(=O)N2CCOCC2)c2ccc(Cl)cc2)cc1OC` (mixture of isomers), the relative growth is 0.951.
`CCN(CC)c1nc(C)cc(OP(=S)(OC)OC)n1`: the relative growth was 1.03.
Same read-out and setting: in the case of `Oc1ccc(Cl)cc1Cc1cc(Cl)ccc1O` it was 0.922; in that of `N#CC(CCc1ccc(Cl)cc1)(Cn1cncn1)c1ccccc1` (stereo unspecified), 0.909.

A further experiment deals with Rhizobium 1 (Rhizobium herbae). Described as above. Conditions: 20 µM. A digest of the protocol: as §1
Turning to `CNC(=O)CSP(=S)(OC)OC`, the relative growth was 1.05.
On the same count and under the same terms, in the case of `N#CCNC(=O)c1cnccc1C(F)(F)F` it was 0.857.
Same read-out and setting: in the case of `COP(=O)(OC)OC=C(Cl)Cl` it was 1.01; in that of `CCc1cc(C)cc(CC)c1-c1c(OC(=O)C(C)(C)C)n2n(c1=O)CCOCC2`, 0.907; in that of `CCOc1ccc(C(C)(C)COCc2cccc(Oc3ccccc3)c2)cc1`, 0.851.
Consider `COc1ncc(F)c2nc(S(=O)(=O)Nc3c(F)cccc3F)nn12`, for which the relative growth was 0.982.
Consider `O=[N+]([O-])c1cc(C(F)(F)F)c(Cl)c([N+](=O)[O-])c1Nc1ncc(C(F)(F)F)cc1Cl`, for which the relative growth is 0.109 (active).
The same measure, in the same setting: with `COP(=S)(OC)Oc1ccc(SC)c(C)c1` the figure was 0.937.
`CCCCCCCCCCCCNC(=N)N`: the relative growth is 0.00569 (active).
With `CC(C)NC(=O)N1CC(=O)N(c2cc(Cl)cc(Cl)c2)C1=O`, the relative growth is 1.03.
Still for that read-out and setting: with `CCCCOC(=O)[C@H](C)Oc1ccc(Oc2ccc(C#N)cc2F)cc1` the figure was 1.07; with `CCc1cccc(C)c1N(C(=O)CCl)[C@@H](C)COC`, 0.952.
For `CC(C1CC1)C(O)(Cn1cncn1)c1ccc(Cl)cc1` (stereo unspecified), the relative growth was 0.947.
On the same count and under the same terms, with `CC(COc1ccc(Oc2ccccc2)cc1)Oc1ccccn1` (stereo unspecified) the figure was 0.97.
The same measure, in the same setting: in the case of `CCNc1nc(Cl)nc(NC(C)C)n1` it was 0.995.
The same measure, in the same setting: in the case of `N#C/N=C1\SCCN1Cc1ccc(Cl)nc1` it was 1.02.
Regarding `CCCC1COC(Cn2cncn2)(c2ccc(Cl)cc2Cl)O1` (stereo unspecified), the relative growth is 0.931.
On the same count and under the same terms, with `COc1cc(C)c(C(=O)c2c(OC)ccc(Br)c2C)c(OC)c1OC` the figure was 0.937; with `C/C(=N\C#N)N(C)Cc1ccc(Cl)nc1`, 1.11.
Same read-out and setting: with `CCCCN(CCCC)SN(C)C(=O)Oc1cccc2c1OC(C)(C)C2` the figure was 0.946; with `N#Cc1c(Cl)c(Cl)c(Cl)c(C#N)c1Cl`, 0.17 (active); with `Cc1nc(N(C)C)nc(OC(=O)N(C)C)c1C`, 1.22.
Still for that read-out and setting: with `CC(C)CC(C)c1sccc1NC(=O)c1cn(C)nc1C(F)(F)F` (stereo unspecified) the figure was 0.331 (active); with `Fc1ccc(Oc2ccnc3cc(Cl)cc(Cl)c23)cc1`, 0.992.
As for `CC1(C)C(C=C(Cl)Cl)C1C(=O)OCc1cccc(Oc2ccccc2)c1` (stereo unspecified), the relative growth is 0.958.
The same measure, in the same setting: with `Oc1ccccc1-c1ccccc1` the figure was 0.989.
On the same count and under the same terms, with `CCC(C)c1ccccc1OC(=O)NC` (stereo unspecified) the figure was 1.01; with `CN/C(=N\[N+](=O)[O-])NCc1cnc(Cl)s1`, 0.902; with `O=C(O)c1nc(Cl)ccc1Cl`, 1.05.
The same measure, in the same setting: in the case of `CC1(C)[C@H](/C=C(\Cl)C(F)(F)F)[C@@H]1C(=O)OC(C#N)c1cccc(Oc2ccccc2)c1` (stereo partly specified) it was 1.28.
`O=C(NC(=O)c1c(F)cccc1F)Nc1ccc(OC(F)(F)C(F)OC(F)(F)F)c(Cl)c1` (stereo unspecified): the relative growth is 0.952.
For the molecule `O=C1C=C(N(Cc2ccc(Cl)nc2)CC(F)F)CO1`, the relative growth is 0.978.
Regarding `O=C(O)COc1ccc(Cl)cc1Cl`, the relative growth was 1.03.
Same read-out and setting: with `COc1ccc(C(=CC(=O)N2CCOCC2)c2ccc(Cl)cc2)cc1OC` (mixture of isomers) the figure was 1.02; with `CCN(CC)c1nc(C)cc(OP(=S)(OC)OC)n1`, 1.05.
Same read-out and setting: with `Oc1ccc(Cl)cc1Cc1cc(Cl)ccc1O` the figure was 0.0117 (active).
As to `N#CC(CCc1ccc(Cl)cc1)(Cn1cncn1)c1ccccc1` (stereo unspecified), the relative growth is 0.947.

For the origin of these results see the supplement of paper PMC12067926.
